Data reported in the supplement of paper PMC12350171.
Structures can show the parent of a compound that is named as a salt.

Key:
Conditions in all cases: 20 µM
[1] = tested on: Salmonella enterica typhimurium; assay: growth AUC normalised to DMSO control (fraction of control); higher = less growth inhibition, active = hit call of the paper
Summary of the method: (§1)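 Three biological replicates were carried out, with OD578 read hourly for 24 h. Before inoculation at a starting OD578 of 0.01, pathogens were passaged anaerobically twice; plates were pre-reduced mGAM containing 20 μM compound and 1% DMSO, sealed with breathable membranes, and the Haemophilus parainfluenzae medium carried added hemin and NAD. Area under each growth curve was calculated by the trapezoidal rule up to the exponential-to-stationary transition and normalised to DMSO controls on the same plate.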

[2] = tested on: Shigella flexneri; assay: as above
Summary of the method: as §1

[3] = tested on: Vibrio cholerae; assay: as above
Summary of the method: as §1

[4] = tested on: Yersinia pseudotuberculosis; assay: as above
Summary of the method: as §1

[5] = tested on: P. vulgatus RND KO; assay: growth AUC normalised to DMSO control (median) (fraction of control); higher = less growth inhibition, active = hit call of the paper
Summary of the method: (§2)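 Area under the growth curve, calculated by the trapezoidal rule up to entry into stationary phase, was normalised to vehicle wells on the same plate. Strains had been passaged twice overnight without oxygen and then grown in mGAM in 96-well plates from OD578 0.01, each with an approved-drug library compound at 20 μM in 1% DMSO. OD578 was read hourly over 24 h in an anaerobic incubator, and the median of three biological replicates is given.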

[6] = tested on: P. vulgatus WT; assay: as above
Summary of the method: as §2

[7] = tested on: S. enterica typhimurium WT; assay: as above
Summary of the method: as §2

[8] = tested on: S. enterica typhimurium tolC KO; assay: as above
Summary of the method: as §2

Measured: growth AUC normalised to DMSO control
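Wherever growth AUC normalised to DMSO control (median) is given: active when median AUC fell below 0.1.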

c1ccc(CNc2ncnc3nc[nH]c23)cc1 [Aminopurine, 6-benzyl]
inactive: [1] 1 | [2] 1 | [3] 0.953 | [4] 1.01 | [5] 1 | [6] 0.985 | [7] 1 | [8] 0.995

CN1CCC(=C2c3ccccc3CCc3sccc32)CC1 [Pizotifen malate]
inactive: [1] 0.992 | [2] 0.976 | [4] 0.998 | [5] 0.965 | [6] 0.973 | [7] 0.994 | [8] 0.963
active: [3] 0.873

CCOC(=O)C1=C(C)NC(C)=C(C(=O)OC)C1c1cccc(Cl)c1Cl (configuration not stated) [Felodipine]
inactive: [1] 0.987 | [2] 1 | [3] 1 | [4] 0.883 | [5] 1.01 | [6] 1.03 | [7] 1 | [8] 1

Cc1[nH]c(=O)c(C#N)cc1-c1ccncc1 [Milrinone]
inactive: [1] 0.949 | [2] 0.999 | [3] 0.968 | [4] 0.989 | [5] 0.988 | [6] 0.995 | [7] 0.987 | [8] 0.936

CC1(C)S[C@@H]2[C@H](NC(=O)[C@H](NC(=O)N3CCNC3=O)c3ccccc3)C(=O)N2[C@H]1C(=O)O [Azlocillin sodium salt]
inactive: [7] 0.887
active: [1] 0.766 | [2] 0.0935 | [3] 0.78 | [4] 0.281 | [5] 0.0105 | [6] 0.0107 | [8] 0.00584

CN1CCC[C@@H]1CCO[C@](C)(c1ccccc1)c1ccc(Cl)cc1 [Clemastine fumarate]
inactive: [1] 0.999 | [2] 0.969 | [3] 0.926 | [4] 1.02 | [5] 0.944 | [6] 0.947 | [7] 0.998 | [8] 0.925

CN(C)CCOC(c1ccc(Cl)cc1)c1ccccn1 (configuration not stated) [Carbinoxamine maleate salt]
inactive: [1] 1.01 | [2] 1.08 | [3] 1.04 | [4] 0.989 | [5] 1.07 | [6] 1.09 | [7] 1 | [8] 0.997

Cc1cc(=O)n(-c2ccccc2)n1C [Antipyrine]
inactive: [1] 1 | [2] 1.01 | [3] 1.01 | [4] 1 | [5] 1 | [6] 1.04 | [7] 0.989 | [8] 1.01

Cc1nc2ccccn2c(=O)c1CCN1CCC(C(=O)c2ccc(F)cc2)CC1 [Pirenperone]
inactive: [1] 1.02 | [2] 1.03 | [3] 1.01 | [4] 1 | [5] 1.03 | [6] 1.04 | [7] 1.01 | [8] 0.986

COc1ccc2[nH]cc(CCNC(C)=O)c2c1 [Melatonin]
inactive: [1] 0.987 | [2] 0.972 | [3] 0.997 | [4] 0.992 | [5] 0.988 | [6] 1 | [7] 0.996 | [8] 0.996

COCCCOc1ccnc(C[S+]([O-])c2nc3ccccc3[nH]2)c1C (configuration not stated) [Rabeprazole sodium salt]
inactive: [1] 1.01 | [2] 1.04 | [3] 1.02 | [4] 1 | [5] 1.05 | [6] 1.01 | [7] 1 | [8] 0.889

COc1cccc2c1C(=O)c1c(O)c3c(c(O)c1C2=O)C[C@@](O)(C(=O)CO)C[C@@H]3O[C@H]1C[C@H](N)[C@H](O)[C@H](C)O1 [Doxorubicin hydrochloride]
active: [1] 0.942 | [4] 0.906 | [8] 0.0132
inactive: [2] 0.932 | [3] 0.998 | [5] 0.948 | [6] 0.966 | [7] 0.986

CCOC(=O)C1=C[C@]2(CC)CCCN3CCc4c(n1c1ccccc41)[C@@H]32 [Vinpocetine]
inactive: [1] 0.974 | [2] 1.03 | [3] 0.904 | [4] 1.01 | [5] 1 | [6] 0.988 | [7] 1 | [8] 0.972

CC(C)(O/N=C(\C(=O)N[C@@H]1C(=O)N2C(C(=O)[O-])=C(C[n+]3ccccc3)CS[C@H]12)c1csc(N)n1)C(=O)O [Ceftazidime pentahydrate]
inactive: [7] 0.214
active: [1] 0.016 | [2] 0.0524 | [3] 0.494 | [4] 0.186 | [5] 0.0283 | [6] 0.0233 | [8] 0.0609

CC(=O)CC(c1ccccc1)c1c(O)c2ccccc2oc1=O (configuration not stated) [Warfarin]
inactive: [1] 0.999 | [2] 0.996 | [3] 0.945 | [4] 0.999 | [5] 1 | [6] 1.03 | [7] 0.999 | [8] 0.988

Cc1ccc(S(=O)(=O)NC(=O)NN2CC3CCCC3C2)cc1 (configuration not stated) [Gliclazide]
inactive: [1] 1.02 | [2] 1.04 | [3] 1.02 | [4] 0.987 | [5] 0.999 | [6] 1.02 | [7] 1 | [8] 1.01

CCC(=O)O[C@]1(C(=O)CCl)[C@@H](C)C[C@H]2[C@@H]3CCC4=CC(=O)C=C[C@]4(C)[C@@]3(F)[C@@H](O)C[C@@]21C [Clobetasol propionate]
inactive: [1] 1.01 | [2] 1.04 | [3] 1.02 | [4] 1.01 | [5] 1.02 | [6] 1.05 | [7] 1 | [8] 0.927

CCCN[C@H]1CCc2nc(N)sc2C1 [Pramipexole dihydrochloride]
inactive: [1] 0.989 | [2] 0.972 | [3] 0.989 | [4] 0.994 | [5] 0.988 | [6] 0.997 | [7] 0.992 | [8] 0.999

CCCCNc1ccc(C(=O)OCCN(C)C)cc1 [Tetracaine hydrochloride]
inactive: [1] 1.01 | [2] 1.01 | [3] 1.01 | [4] 1 | [5] 1.04 | [6] 1.07 | [7] 0.999 | [8] 0.993

O=C(N/N=C/c1ccc([N+](=O)[O-])o1)c1ccc(O)cc1 [Nifuroxazide]
active: [1] 0.866 | [2] 0.189 | [3] 0.623
inactive: [4] 0.96 | [5] 0.883 | [6] 0.861 | [7] 0.924 | [8] 0.862

Nc1ccc(O)c(C(=O)O)c1 [Mesalamine]
inactive: [1] 1.01 | [2] 1.02 | [3] 1.02 | [4] 1.03 | [5] 1 | [6] 1.03 | [7] 0.998 | [8] 1.01

NCCNCCNCCNCCN [Tetraethylenepentamine pentahydrochloride]
inactive: [1] 0.99 | [2] 0.972 | [3] 0.979 | [4] 0.998 | [5] 0.998 | [6] 0.995 | [7] 1.01 | [8] 1

O=C1CN(/N=C/c2ccc([N+](=O)[O-])o2)C(=O)N1 [Nitrofurantoin]
active: [2] 0.843
inactive: [1] 0.974 | [3] 0.964 | [4] 0.999 | [5] 0.253 | [6] 0.556 | [7] 0.836 | [8] 0.858

Nc1ccc(S(N)(=O)=O)cc1 [Sulfanilamide]
inactive: [1] 1.03 | [2] 1.04 | [3] 1.05 | [4] 1.01 | [5] 1.03 | [6] 1.06 | [7] 0.993 | [8] 1

CO[C@H]1/C=C/O[C@@]2(C)Oc3c(C)c(O)c4c(O)c(c(/C=N/N5CCN(C)CC5)c(O)c4c3C2=O)NC(=O)/C(C)=C\C=C\[C@H](C)[C@H](O)[C@@H](C)[C@@H](O)[C@@H](C)[C@H](OC(C)=O)[C@@H]1C [Rifampicin]
active: [1] 0.23 | [2] 0.118 | [4] 0.0362 | [5] 0.0135 | [6] 0.0147
inactive: [3] 1.01 | [7] 0.523 | [8] 0.254

Nc1nc(=O)c2nc(CNc3ccc(C(=O)N[C@@H](CCC(=O)O)C(=O)O)cc3)cnc2[nH]1 [Folic acid]
inactive: [1] 0.991 | [2] 0.99 | [3] 1 | [4] 0.994 | [5] 0.997 | [6] 1 | [7] 0.997 | [8] 1.01

CC1c2cccc(O)c2C(O)=C2C(=O)C3(O)C(O)=C(C(N)=O)C(=O)C(N(C)C)C3C(O)C21 (configuration not stated) [Doxycycline hydrochloride]
active: [1] 0.00452 | [2] 0.00494 | [3] 0.018 | [4] 0.0395 | [5] 0.012 | [6] 0.00631 | [7] 0.00375 | [8] 0.00276

Cc1nc2n(c(=O)c1CCN1CCC(c3noc4cc(F)ccc34)CC1)CCCC2 [Risperidone]
inactive: [1] 1 | [2] 0.997 | [3] 0.995 | [4] 1 | [5] 1.03 | [6] 1.03 | [7] 0.997 | [8] 0.993

C[N+]1(C)CCC(OC(=O)C(O)(c2ccccc2)C2CCCC2)C1 (configuration not stated) [Glycopyrrolate bromide]
inactive: [1] 1.02 | [2] 1 | [3] 1.01 | [4] 1.01 | [5] 1 | [6] 0.984 | [7] 1 | [8] 0.993
